Bioassay records: PubChem BioAssay, National Center for Advancing Translational Sciences (NCATS)
Sampled rows, rich in hits. Any-hit rate of the full collection: about 2.9%.
DRD3 agonist – agonists of human D3 dopamine receptor | max activation, % | D3R DiscoveRx beta-arrestin cells, luminescence, 90 min | 410,000 compounds, 0.58% hits; in the data active means max activation above about 30%; further: 0% is about no effect
Target sequence (P35462 whole entry, looked up): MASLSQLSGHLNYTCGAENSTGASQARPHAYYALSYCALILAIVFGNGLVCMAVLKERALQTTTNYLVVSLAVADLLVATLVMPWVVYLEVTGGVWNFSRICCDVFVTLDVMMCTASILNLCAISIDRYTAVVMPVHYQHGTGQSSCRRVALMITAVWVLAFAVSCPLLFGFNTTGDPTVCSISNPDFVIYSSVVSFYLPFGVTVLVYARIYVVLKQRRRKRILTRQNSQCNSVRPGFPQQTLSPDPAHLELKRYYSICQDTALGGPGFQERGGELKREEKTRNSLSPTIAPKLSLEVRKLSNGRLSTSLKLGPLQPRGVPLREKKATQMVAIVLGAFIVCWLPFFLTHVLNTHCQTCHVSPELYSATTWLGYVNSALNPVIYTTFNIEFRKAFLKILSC
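Agonist-mode cell screen: cells plated at 1500/well and incubated overnight at 37 °C, then exposed to library compounds for 90 min at 37 °C. Detection reagent was added for 30–60 min at room temperature, and luminescence was read.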
D3 antag – blocks the human D3 dopamine receptor | P35462 | 360,000 compounds, 2.5% hits | AID 652054 | max response, negative = inhibition, % | D3R cells, DiscoveRx beta-arrestin luminescence, antagonist mode; stronger effect = lower value; in the data active means max response below about -50%; inconclusive means no clear call, values can overlap the other calls; further: on the % scale 0 is the no-effect control and ±100 the full control effect
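Cells expressing the human receptor were seeded at 1500 cells/well, incubated overnight at 37 degrees C in 5% CO2, then exposed to library compounds with dopamine controls for 90 minutes at 37 degrees C before luminescent detection.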
a7 integrin act – integrin-mediated muscular dystrophy alleviation activation; 350,000 compounds, 0.064% hits; alpha7betagal myoblasts, beta-gal FDG fluorescence, 48 h; Potency, µM (doses to about 38.3 µM), for inactives: top-dose activation, usual class: activators; AID 624291; active means well fitted activation curve with a large enough effect; inconclusive means small, poorly fitted or top-dose-only effect; inactive means no such curve, though single readings can be large or run the other way;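 further: potency means the concentration at half of the fitted maximal effect; 100% = response of the positive control SU9516; nearly all actives have a fitted effect of over 60% in size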
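alpha7betagal+/- myoblasts (passage 13, 250/well) treated 48 h at 37C with compounds at 1:260 dilution of DMSO stock. Lysed, then beta-galactosidase activity read as FDG fluorescence (ex 480/em 540) after 30 min, with pre-read for autofluorescence.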
* marks the source's active call; other numbers are inactive results; ! = not confirmed by another sample; [ ] = remark or other dose.

What do the screens show for `Cc1cnc(C(=O)NCc2ccc(Cl)cc2Cl)cn1`?
DRD3 agonist: 0; D3 antag: 4; a7 integrin act: 20%

How did COc1ccc(S(=O)(=O)N2CCC(C(=O)NC3CCCC3)CC2)cc1C do in these assays?
DRD3 agonist: 1; D3 antag: 3; a7 integrin act: 0%

Results for Cc1cccc(OCCC(=O)NCC(c2ccccc2)N(C)C)c1 (stereo unspecified) ?
DRD3 agonist: -5; D3 antag: -60*; a7 integrin act: -5%[7.66 µM]

Results for COc1ccc(CN(C)c2ccc(-c3nc(C)no3)cc2[N+](=O)[O-])cc1 ?
DRD3 agonist: -18

Results for CC(=O)c1cccc(NC(=O)CSCc2ccccc2)c1 ?
DRD3 agonist: -8; D3 antag: -79*; a7 integrin act: 13%

Results for Cc1ccc(CCN2CC(C(=O)N3CCN(c4ccc(F)cc4)CC3)CC2=O)cc1 (stereo unspecified) ?
DRD3 agonist: -8; D3 antag: 10; a7 integrin act: -9%

Results for COCCn1c(SCC(=O)Nc2cc(C)on2)nnc1-c1ccccc1 ?
DRD3 agonist: 9; D3 antag: -8; a7 integrin act: -4%

What do the screens show for `Cn1nnc2c(N3CCN(c4ccccc4F)CC3)ncnc21`?
DRD3 agonist: -3

How did O=C(NC1CCN(Cc2ccccc2)CC1)c1ccccc1OCc1ccccc1Cl do in these assays?
DRD3 agonist: -22; D3 antag: -105*; a7 integrin act: inconclusive

How did Brc1ccc2nc(-c3ccco3)c(Cc3ccsc3)n2c1 do in these assays?
DRD3 agonist: -1; D3 antag: 8

Results for CN(C)c1ccc(C(=O)c2ccc(O)cc2O)cc1 ?
DRD3 agonist: -4; D3 antag: -21; a7 integrin act: -15%

What do the screens show for `c1ccc(CN(CC2=NCCN2)c2ccccc2)cc1`?
DRD3 agonist: 0; D3 antag: -18

What do the screens show for `O=C(NCC1(c2ccccc2)CCCC1)c1ccccc1Br`?
DRD3 agonist: 3; D3 antag: 6; a7 integrin act: -16%

How did COc1ccc(OCCN2CCC(C(=O)NC(c3ccc(Cl)cc3)c3ncccc3C)CC2)cc1 (stereo unspecified) do in these assays?
DRD3 agonist: -19; D3 antag: -73*

What do the screens show for `CCN(CC)C(=O)C(=O)c1cn(CC(=O)NCC2CCCO2)c2ccccc12` (stereo unspecified)?
DRD3 agonist: -3; D3 antag: -15; a7 integrin act: -8%

Results for COc1ccc(CN2CCC(C(=O)c3ccc(F)cc3)CC2)cc1 ?
DRD3 agonist: -21; D3 antag: -120*; a7 integrin act: -24%

Results for CS(=O)(=O)N1CCC(C(=O)NCCN2CCN(Cc3ccccc3)CC2)CC1 ?
DRD3 agonist: -2; D3 antag: -101*; a7 integrin act: 9%

How did Nc1ccc(S(=O)(=O)NC2(C(F)(F)F)NC(=O)N(c3cccc(Cl)c3)C2=O)cc1 (stereo unspecified) do in these assays?
DRD3 agonist: -2

Results for Cc1cccc(N=Cc2cc3c(cc2[N+](=O)[O-])OCO3)c1 ?
DRD3 agonist: -1; D3 antag: -18; a7 integrin act: -1%

Results for Cc1ccc(C)c(N2CCN(C(=O)CCS(=O)(=O)c3ccc4c(c3)NC(=O)C(C)S4)CC2)c1 (stereo unspecified) ?
DRD3 agonist: 5; D3 antag: 22; a7 integrin act: 9%

How did Cc1ccc(Cl)cc1N1CCN(C(=O)CSc2nnc3n2C(C)(C)Cc2ccccc2-3)CC1 do in these assays?
DRD3 agonist: 45*; D3 antag: inconclusive; a7 integrin act: -30%

Results for Cc1ccc(NC(=O)CN2CCN(C(=O)c3ccco3)CC2)cc1S(=O)(=O)N(C)C ?
DRD3 agonist: 51*; D3 antag: 23; a7 integrin act: -6%

How did Cc1ccccc1CSc1nn2c(=O)c(C)nnc2s1 do in these assays?
DRD3 agonist: 0; D3 antag: -12; a7 integrin act: -20%

Results for Cc1onc(-c2ccccc2Cl)c1C(=O)Nc1ccc(Br)cc1 ?
DRD3 agonist: 3; D3 antag: 2; a7 integrin act: -2%

What do the screens show for `COc1ccc(Cl)cc1C(=O)NCC(c1ccco1)N1CCCC1` (stereo unspecified)?
DRD3 agonist: -56; D3 antag: -81*; a7 integrin act: -25%

How did CCC(C)NC(=O)Cn1c(=O)n(-c2ccc(Cl)c(Cl)c2)c(=O)c2c(C)c(C(=O)N(CC)CC)sc21 (stereo unspecified) do in these assays?
DRD3 agonist: 5

How did COc1ccc(NS(=O)(=O)c2cc(NC(=O)CC(C)(C)C)ccc2N2CCCC2)cc1 do in these assays?
DRD3 agonist: -17; D3 antag: -29; a7 integrin act: -11%
